Experimental data from PubChem BioAssay (NCI).
The panel holds about 83,000 compounds, 20% with a hit somewhere; the sample as a whole holds those more often.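 Note: values are percent growth. 100 is the growth of untreated cells, values between 100 and 0 indicate rising inhibition; between -100 and 0 indicates cell death.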 The source made the active and inactive calls. How the source made its calls: active means growth percent below 10; inactive means the rest.

Columns and labels:
Experiment in all cases: NCI-60 one-dose screen, 48 h (100 = growth as untreated, 0 = no growth, -100 = all killed)
Details in all cases: 10 µM
DU-145 prostate = test system: DU-145 prostate
K-562 leukemia = test system: K-562 leukemia
MALME-3M melanoma = test system: MALME-3M melanoma
MDA-MB-231 breast = test system: MDA-MB-231 breast
RXF 393 renal = test system: RXF 393 renal
SF-268 CNS = test system: SF-268 CNS
SF-295 CNS = test system: SF-295 CNS
SF-539 CNS = test system: SF-539 CNS
UACC-257 melanoma = test system: UACC-257 melanoma
M14 melanoma = test system: M14 melanoma
HCT-15 colon = test system: HCT-15 colon
HT29 colon = test system: HT29 colon
SNB-75 CNS = test system: SNB-75 CNS
SNB-19 CNS = test system: SNB-19 CNS
U251 CNS = test system: U251 CNS
PC-3 prostate = test system: PC-3 prostate
SK-MEL-5 melanoma = test system: SK-MEL-5 melanoma
UACC-62 melanoma = test system: UACC-62 melanoma
LOX IMVI melanoma = test system: LOX IMVI melanoma
SK-MEL-28 melanoma = test system: SK-MEL-28 melanoma

Measured: growth

CC(C)c1cc(N=O)cc(C(C)C)c1O
inactive: DU-145 prostate 119% | K-562 leukemia 106% | MALME-3M melanoma 110% | MDA-MB-231 breast 99.3% | RXF 393 renal 110% | SF-268 CNS 104% | SF-295 CNS 102% | SF-539 CNS 109% | UACC-257 melanoma 94.8% | M14 melanoma 123% | HCT-15 colon 98.4% | HT29 colon 109% | SNB-75 CNS 99.9% | SNB-19 CNS 95.2% | U251 CNS 98.5% | PC-3 prostate 97.5% | SK-MEL-5 melanoma 105% | UACC-62 melanoma 96.3% | LOX IMVI melanoma 96.1% | SK-MEL-28 melanoma 105%

c1ccc2c(c1)Cc1ccccc1N2CCN1CCCCC1
inactive: DU-145 prostate 104% | K-562 leukemia 91.5% | MALME-3M melanoma 111% | MDA-MB-231 breast 81.5% | RXF 393 renal 110% | SF-268 CNS 99% | SF-295 CNS 92.5% | SF-539 CNS 94.9% | UACC-257 melanoma 102% | M14 melanoma 86.1% | HCT-15 colon 94.2% | HT29 colon 74.4% | SNB-75 CNS 94.7% | SNB-19 CNS 90.6% | U251 CNS 90.1% | PC-3 prostate 82.7% | SK-MEL-5 melanoma 95.5% | LOX IMVI melanoma 87.8% | SK-MEL-28 melanoma 110%

NC1=CC(=O)C(=O)c2cccnc21
active: MALME-3M melanoma -0.873%
inactive: DU-145 prostate 28.3% | K-562 leukemia 88.4% | MDA-MB-231 breast 83.9% | RXF 393 renal 83.5% | SF-268 CNS 90.4% | SF-295 CNS 77.3% | SF-539 CNS 101% | UACC-257 melanoma 64.4% | M14 melanoma 32.1% | HCT-15 colon 66.7% | HT29 colon 103% | SNB-75 CNS 45.5% | SNB-19 CNS 66.5% | PC-3 prostate 78.2% | SK-MEL-5 melanoma 21% | UACC-62 melanoma 88.3% | LOX IMVI melanoma 25.9%

O=C(Nc1ccc(F)cc1)c1cc2ccccc2cc1O
inactive: DU-145 prostate 85.7% | K-562 leukemia 45.6% | MALME-3M melanoma 72% | MDA-MB-231 breast 66.7% | RXF 393 renal 94.6% | SF-268 CNS 87.3% | SF-295 CNS 90.7% | SF-539 CNS 84% | UACC-257 melanoma 58.1% | M14 melanoma 88.4% | HCT-15 colon 76% | HT29 colon 95.8% | SNB-75 CNS 91.8% | SNB-19 CNS 83.3% | U251 CNS 79.6% | PC-3 prostate 42.9% | SK-MEL-5 melanoma 65.7% | UACC-62 melanoma 57.6% | LOX IMVI melanoma 76% | SK-MEL-28 melanoma 88.7%

CCCCC1(O)CCCCC1
inactive: DU-145 prostate 101% | K-562 leukemia 96.1% | MALME-3M melanoma 97.2% | MDA-MB-231 breast 103% | RXF 393 renal 98.8% | SF-268 CNS 103% | SF-295 CNS 97.6% | SF-539 CNS 118% | UACC-257 melanoma 102% | M14 melanoma 99.3% | HCT-15 colon 110% | HT29 colon 98.5% | SNB-75 CNS 105% | SNB-19 CNS 106% | U251 CNS 99.1% | PC-3 prostate 103% | SK-MEL-5 melanoma 105% | UACC-62 melanoma 102% | SK-MEL-28 melanoma 106%

CCN(CC)CCOC(=O)c1cc(OCc2ccccc2)c(OCc2ccccc2)c(OCc2ccccc2)c1
active: K-562 leukemia 0.819% | HT29 colon 7.14% | LOX IMVI melanoma -16.9%
inactive: DU-145 prostate 64.6% | MALME-3M melanoma 54% | MDA-MB-231 breast 16% | RXF 393 renal 47% | SF-268 CNS 59.3% | SF-295 CNS 84.5% | SF-539 CNS 81.1% | UACC-257 melanoma 73.8% | M14 melanoma 18.4% | HCT-15 colon 13.1% | SNB-75 CNS 72.1% | SNB-19 CNS 56.9% | U251 CNS 18.3% | PC-3 prostate 49.6% | SK-MEL-5 melanoma 63.3% | SK-MEL-28 melanoma 63.2%

OCC1OC(n2ccc3c(NO)ncnc32)C(O)C1O (stereo not drawn)
active: DU-145 prostate -16.6% | K-562 leukemia -11.4% | MALME-3M melanoma -69.2% | MDA-MB-231 breast -20% | RXF 393 renal -32.7% | SF-268 CNS -14.3% | SF-295 CNS -15.4% | SF-539 CNS -44% | UACC-257 melanoma -57.3% | M14 melanoma -89.7% | HCT-15 colon -37.6% | HT29 colon -1.97% | SNB-75 CNS -24.2% | SNB-19 CNS -0.974% | U251 CNS 0.0054% | PC-3 prostate -7.72% | SK-MEL-5 melanoma -90.8% | UACC-62 melanoma -88.8% | LOX IMVI melanoma -45.3% | SK-MEL-28 melanoma -47.5%

CS(=O)(=O)c1nccc(-c2c(-c3ccc(OCCc4ccccc4)cc3)nc3sccn23)n1
inactive: DU-145 prostate 94% | K-562 leukemia 100% | MALME-3M melanoma 103% | MDA-MB-231 breast 85.2% | RXF 393 renal 92.5% | SF-268 CNS 104% | SF-295 CNS 108% | SF-539 CNS 85.5% | UACC-257 melanoma 103% | M14 melanoma 94.6% | HCT-15 colon 103% | HT29 colon 88.1% | SNB-75 CNS 89.1% | SNB-19 CNS 89.4% | U251 CNS 95.9% | PC-3 prostate 93.9% | UACC-62 melanoma 88% | LOX IMVI melanoma 92.6% | SK-MEL-28 melanoma 96.3%

O=C(O)COc1c(Cl)cc([N+](=O)[O-])cc1Cl
inactive: DU-145 prostate 111% | K-562 leukemia 92.2% | MALME-3M melanoma 97.1% | MDA-MB-231 breast 117% | RXF 393 renal 102% | SF-268 CNS 96.5% | SF-295 CNS 100% | SF-539 CNS 99.5% | UACC-257 melanoma 79.7% | M14 melanoma 88.7% | HCT-15 colon 103% | HT29 colon 86.2% | SNB-75 CNS 102% | SNB-19 CNS 112% | U251 CNS 97.5% | PC-3 prostate 65.3% | SK-MEL-5 melanoma 96.3% | LOX IMVI melanoma 100% | SK-MEL-28 melanoma 102%

C/C=C/CSC(C)(C)C(=O)NC
inactive: DU-145 prostate 103% | K-562 leukemia 110% | MALME-3M melanoma 111% | MDA-MB-231 breast 120% | RXF 393 renal 110% | SF-268 CNS 103% | SF-295 CNS 106% | SF-539 CNS 100% | UACC-257 melanoma 92.2% | M14 melanoma 104% | HCT-15 colon 100% | HT29 colon 98.1% | SNB-75 CNS 92% | SNB-19 CNS 101% | U251 CNS 104% | PC-3 prostate 92.8% | SK-MEL-5 melanoma 101% | UACC-62 melanoma 105% | LOX IMVI melanoma 97% | SK-MEL-28 melanoma 112%

O=S(=O)(Oc1ccc(-c2ccc3sccc3c2)cc1)c1ccccc1
inactive: DU-145 prostate 107% | K-562 leukemia 89.6% | MALME-3M melanoma 105% | MDA-MB-231 breast 97.3% | RXF 393 renal 97.1% | SF-268 CNS 105% | SF-295 CNS 93.9% | SF-539 CNS 108% | UACC-257 melanoma 104% | M14 melanoma 114% | HCT-15 colon 89.8% | HT29 colon 88.9% | SNB-75 CNS 120% | SNB-19 CNS 96.8% | U251 CNS 108% | PC-3 prostate 91% | SK-MEL-5 melanoma 94.4% | UACC-62 melanoma 74.9% | LOX IMVI melanoma 101% | SK-MEL-28 melanoma 97.9%

CS(=O)(=O)c1nccc(-c2c(-c3cccc(OCCc4ccccc4)c3)nc3sccn23)n1
inactive: DU-145 prostate 108% | K-562 leukemia 95.5% | MALME-3M melanoma 102% | MDA-MB-231 breast 93.7% | RXF 393 renal 118% | SF-268 CNS 106% | SF-295 CNS 109% | SF-539 CNS 103% | UACC-257 melanoma 101% | M14 melanoma 114% | HCT-15 colon 108% | HT29 colon 99.7% | SNB-75 CNS 98.4% | SNB-19 CNS 92.6% | U251 CNS 99.4% | PC-3 prostate 86.9% | SK-MEL-5 melanoma 78.3% | UACC-62 melanoma 85.9% | LOX IMVI melanoma 94.2% | SK-MEL-28 melanoma 112%

O=C(CSc1nnc(-c2cccnc2SCc2ccccc2)o1)Nc1nc(Cl)cc(Cl)n1
inactive: DU-145 prostate 107% | K-562 leukemia 92.8% | MALME-3M melanoma 94% | MDA-MB-231 breast 92% | RXF 393 renal 105% | SF-268 CNS 99.7% | SF-295 CNS 96.8% | SF-539 CNS 101% | UACC-257 melanoma 113% | M14 melanoma 92% | HCT-15 colon 106% | HT29 colon 110% | SNB-75 CNS 85.7% | SNB-19 CNS 106% | U251 CNS 106% | PC-3 prostate 94.5% | SK-MEL-5 melanoma 101% | UACC-62 melanoma 101% | LOX IMVI melanoma 94.9% | SK-MEL-28 melanoma 113%

COc1cc2cc(Oc3ccc(NC(=O)Nc4ccc(C(F)(F)F)cc4)cc3)c(C)nc2cc1OC
active: RXF 393 renal 6.29%
inactive: DU-145 prostate 71.4% | K-562 leukemia 57.1% | MALME-3M melanoma 82.9% | MDA-MB-231 breast 80.9% | SF-268 CNS 79.3% | SF-295 CNS 56% | SF-539 CNS 96.9% | UACC-257 melanoma 66.5% | M14 melanoma 95.2% | HCT-15 colon 75.4% | HT29 colon 44.6% | SNB-75 CNS 41% | SNB-19 CNS 93.4% | U251 CNS 15% | PC-3 prostate 48.3% | SK-MEL-5 melanoma 47.4% | UACC-62 melanoma 69.2% | LOX IMVI melanoma 56.4% | SK-MEL-28 melanoma 58.4%

O=C(N/N=C/c1cc([N+](=O)[O-])ccc1O)c1cccc2ccccc12
active: UACC-62 melanoma 9.83% | LOX IMVI melanoma 9.69%
inactive: DU-145 prostate 45.2% | K-562 leukemia 30.3% | MALME-3M melanoma 53.7% | MDA-MB-231 breast 40.9% | RXF 393 renal 46.5% | SF-268 CNS 39.8% | SF-295 CNS 26.4% | SF-539 CNS 22.9% | UACC-257 melanoma 23.5% | M14 melanoma 34.5% | HCT-15 colon 22.5% | HT29 colon 65.9% | SNB-75 CNS 55% | SNB-19 CNS 53% | U251 CNS 29.8% | PC-3 prostate 41.4% | SK-MEL-5 melanoma 39.1% | SK-MEL-28 melanoma 50%
